The list is not random: actives were taken first. Their share in the collection is about 11%.
Sfp inh – blocks B. subtilis Sfp PPTase activity; Potency, µM, hits mostly inhibitors; AID 1490; Biochemical Sfp PPTase activity, qHTS; 310,000 compounds, 3.5% hits;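 also: the enzyme is Sfp with the accession as filed and its product quenches rhodamine fluorescence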
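Compounds were incubated with enzyme (final 15 nM) for 15 min at room temperature before substrate addition started the reaction. Fluorescence at 525 nm excitation, 598 nm emission was recorded immediately and after 30 minutes.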
Coupling enz – inhibits coupling enzyme system, counter-screen for aldolase hits | 290,000 compounds, 0.67% hits | activity change, negative = inhibition, % at 58.2 µM, hits read low | coupling enzyme system counterscreen, AmpLite Red fluorescence; in the data active = activity change below about -30%
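Activity here indicates interference with the coupling reaction, not aldolase inhibition. Compounds at 57.5 uM final met coupling enzymes for 10 min at RT; substrate and AmpLite Red detection followed, with a 525/598 nm fluorescence read after 20 min.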
G9a inh – G9a (human) methyltransferase inhibition. Q96KQ7. G9a H3K9 monomethylation, AlphaScreen, 2 h. Potency, µM (series often up to 102 µM), actives largely listed as inhibitors. 350,000 compounds, 8.8% hits. AID 504332; also: nearly all actives have a fitted effect of over 75% in size
Target sequence (Q96KQ7 913-1193 limits assumed): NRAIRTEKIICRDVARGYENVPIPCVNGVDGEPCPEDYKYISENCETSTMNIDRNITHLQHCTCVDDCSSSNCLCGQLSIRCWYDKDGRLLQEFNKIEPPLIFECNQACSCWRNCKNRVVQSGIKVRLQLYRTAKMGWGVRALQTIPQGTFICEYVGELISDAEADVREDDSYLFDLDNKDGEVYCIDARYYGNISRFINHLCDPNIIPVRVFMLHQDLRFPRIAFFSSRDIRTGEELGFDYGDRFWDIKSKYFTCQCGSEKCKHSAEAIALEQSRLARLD
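G9a (20 nM) was preincubated 15 min with compound, then reacted 2 h at room temperature with 500 nM biotin-H3K9 peptide and 20 µM SAM. Monomethyl-H3K9 detected by AlphaScreen using anti-H3K9me1 antibody.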
Tau fibril ThT – tau fibrillization inhibition (ThT binding) | P10636 | recombinant tau K18 P301L, heparin-induced fibrillization, ThT fluorescence | Potency, µM (highest dose often 57.4 µM), most hits filed as inhibitors | 270,000 compounds, 2.1% hits | AID 1460; also: nearly all actives have a fitted effect of over 55% in size
Target sequence (P10636 561-689 P618L limits assumed): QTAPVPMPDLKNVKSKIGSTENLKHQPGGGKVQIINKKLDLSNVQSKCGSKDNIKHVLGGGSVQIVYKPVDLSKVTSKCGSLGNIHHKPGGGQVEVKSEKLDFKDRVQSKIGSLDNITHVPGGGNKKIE
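Heparin-induced (20 uM) aggregation of recombinant human K18 P301L tau, 15 uM unlabeled with 0.24 uM labeled, pH 7 acetate buffer, 6 hr at 37 C with compound. Fibrils quantified by 30 uM ThT fluorescence after 1 hr ambient incubation.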
Tau fibril FP – inhibitors of human tau fibril formation; Potency, µM (doses to about 57.7 µM), usual class: inhibitors; K18 P301L tau heparin fibrillization, Alexa594 FP, 6 h; 280,000 compounds, 0.39% hits; also: nearly all actives have a fitted effect of over 55% in size
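FP of Alexa 594-tau after heparin (20 uM) induction. Substrate: human K18 P301L, 15 uM unlabeled, 0.24 uM labeled. Buffer 100 mM sodium acetate pH 7. 6 hr, 37 C.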
Tau fluor cs – counter-screen for tau fibril formation inhibitors; 280,000 compounds, 0.93% hits; Potency, µM (titrated, usually from 57.7 µM); tau K18 P301L Alexa594 fluorescence, heparin fibrillization; AID 1463; also: nearly all actives have a fitted effect of over 55% in size
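Human tau K18 P301L (15 uM unlabeled, 0.24 uM Alexa 594-labeled) in 100 mM sodium acetate pH 7 with 20 uM heparin, 6 hr at 37 C. ThT 30 uM added, 1 hr ambient; Alexa 594 FP and total fluorescence read at 555/632 nm.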
Large screens that a line does not name were inactive; [ ] = dose if it differs, or a comment. Unless noted, calls follow the shape of the dose curve; as a rule, active = well fitted curve in the direction sought with a large enough effect; inconclusive = small, poorly fitted or top-dose-only effect, or another doubt; inactive = no such curve, though single readings can be large; an effect the other way counts as inactive or inconclusive.

Cc1nnc(N/N=C/c2ccc(-c3ccccc3F)o2)n1N	Sfp inh 45µM, G9a inh 40µM, Tau fibril ThT 13µM, Tau fluor cs inconclusive
CCOC(=O)c1ccc(NC(=O)Cn2nc(SC)c(S(=O)(=O)c3ccc(Cl)cc3)c2N)cc1	Tau fibril FP 13µM, Tau fluor cs inconclusive (no result: Sfp inh, Coupling enz)
COc1cccc(N2CCN(C(=O)c3cc4c(=O)n(Cc5ccco5)ccc4nc3C)CC2)c1	G9a inh inconclusive (no result: Sfp inh, Coupling enz)
Cc1cccc(N(CC(=O)NC2CCCC2)C(=O)CCC(=O)Nc2ccccn2)c1	none (no result: Tau fibril ThT, Tau fibril FP, Tau fluor cs)
COc1ccc(-c2csc(NC(=O)CSc3n[nH]c(C)n3)n2)cc1	none (no result: Tau fibril ThT, Tau fibril FP, Tau fluor cs)
CCC1C(O)=C(c2ccccn2)C(=N)N1c1ccccc1 (centres undefined)	G9a inh 22µM
Cc1nn(-c2ccccc2)c(N2CCCC2)c1/C=C1\N=C(c2ccc(F)cc2)OC1=O	none
CCOC(=O)c1c(NC(=O)c2ccco2)n(C2CCCCC2)c2nc3ccccc3nc12	G9a inh 50.1µM, Tau fibril ThT 17.8µM, Tau fibril FP inconclusive
O=C(Nc1ccc(NC(=O)c2cc([N+](=O)[O-])ccc2N2CCOCC2)cc1)c1cccs1	G9a inh 28µM, Tau fibril ThT inconclusive
COc1ccc(C)cc1NC(=O)Cn1c(=O)n(Cc2nc(C)no2)c(=O)c2ccccc21	G9a inh inconclusive, Tau fibril ThT inconclusive (no result: Sfp inh, Coupling enz)
CS(=O)(=O)c1ccc(-c2nnc(NC(=O)C3=COCCO3)o2)cc1	G9a inh 16µM (no result: Sfp inh, Coupling enz, Tau fibril ThT, Tau fibril FP, Tau fluor cs)
CCCCN(CCCNC(=O)c1cc(Nc2ccc(OC)cc2OC)nc2ccccc12)Cc1ccccc1	G9a inh 10µM, Tau fibril ThT inconclusive, Tau fluor cs 10µM[quencher] (no result: Sfp inh, Coupling enz)
Clc1ccccc1-c1nnc(-c2ccccc2CNc2ccc(Br)cc2)o1	none (no result: Sfp inh, Coupling enz)
O=C(/C(=C/O)N=Nc1ccccc1)c1cccs1	G9a inh 35µM, Tau fibril ThT 28µM
CC(=O)Nc1ccc(NC(=O)c2cccc3ccccc23)cc1	none (no result: Tau fibril ThT, Tau fibril FP, Tau fluor cs)
COc1ccc(NC(=O)N2CCOc3ccc(Cl)cc32)cc1	Tau fluor cs 8.91µM[quencher] (no result: Sfp inh, Coupling enz)
O=c1c2c3c(sc2nnn1Cc1ccc(F)cc1)CCCC3	none (no result: Sfp inh, Coupling enz)
Cc1oc2c(cc(NS(=O)(=O)c3ccc(F)cc3)c3ccccc32)c1C(=O)O	Coupling enz -31, G9a inh inconclusive (no result: Tau fibril ThT, Tau fibril FP, Tau fluor cs)
COc1ccccc1Cn1c(=S)[nH]c2cc(C(=O)NCCN(C)C)ccc2c1=O	G9a inh 45µM (no result: Tau fibril ThT, Tau fibril FP, Tau fluor cs)
COc1ccc(-c2noc(C3CC(=O)N(c4ccc5c(c4)OCCO5)C3)n2)c(OC)c1 (centres undefined)	none (no result: Sfp inh, Coupling enz)
Cc1nonc1OCCCNc1ccc([N+](=O)[O-])cc1Cl	G9a inh 1.3µM, Tau fibril ThT inconclusive, Tau fibril FP inconclusive
Cc1occc1C(=O)NNC(=O)COc1ccc(Br)cc1Br	none
Cc1cc(C)c(C(=O)Nc2ccccc2)c(SCC(=O)Nc2ccc(Br)cc2C)n1	none (no result: Sfp inh, Coupling enz)
CN(C)CCCNCCCNC(=O)c1ccccn1	G9a inh inconclusive
COc1cc(/C=N/Nc2ccc3ccccc3c2)ccc1OC(=O)c1ccco1	G9a inh 7.9µM, Tau fibril ThT 13µM, Tau fluor cs 13µM[quencher]
COc1cc(SC)ccc1C(=O)N1CCN(c2ccc(O)cc2)CC1	Sfp inh 56µM, G9a inh 16µM, Tau fibril ThT inconclusive
COc1ccc(-n2c(=O)c3ccc(C(=O)NCc4ccc(C)cc4)cc3n(Cc3ccc(F)cc3Cl)c2=O)cc1	none (no result: Sfp inh, Coupling enz)
C#CCN1C(=O)S/C(=C\c2ccc(-c3ccc(Cl)c(C(=O)O)c3)o2)C1=O	G9a inh 45µM (no result: Tau fibril ThT, Tau fibril FP, Tau fluor cs)
CCc1ccc(NC(=O)CSc2nccn2-c2ccc(OC)cc2)cc1	G9a inh 16µM (no result: Sfp inh, Coupling enz)
CCCCC1=CC2=CC(=O)C(C)(OC(=O)CC)C(=O)C2=CN1Cc1ccc2c(c1)OCO2 (centres undefined)	Tau fibril ThT inconclusive
Cc1cc2oc3c(c(=O)c2cc1C)C(c1ccc(F)cc1)N(CCCN1CCOCC1)C3=O (centres undefined)	G9a inh inconclusive
COc1cc(SC)ccc1C(=O)N1CCC(Cc2ccccc2)CC1	G9a inh 10µM (no result: Tau fibril ThT, Tau fibril FP, Tau fluor cs)

Bioassay records from PubChem BioAssay.
